Laboratory results: the OligoGym collection

target: VN1R2; test: pooled miR-30 sensor sort-seq; sequence = guide strand; conditions: shRNA
Note: reference of the scale not given here.

| Sequence | sensor-assay potency score (higher = more potent) |
| --- | --- |
| TAACATAATGCAAAGGTGCTCA | -0.437 |
| TAGTGCAGCAGTGTTCACTAGC | -0.0087 |
| TTTGGTGGGTTTCTCTCCGTGT | -0.0937 |
| TAAACGTAGGTGATGAAGGAAA | -0.975 |

target: VNN1; test: as above; conditions: shRNA

| Sequence | sensor-assay potency score (higher = more potent) |
| --- | --- |
| TTATTATTCTTGCTTGTGCTGT | -0.405 |
| TAGAGGATAATATTAACCCGGA | -0.217 |
| TATCATAATGAAATGCTCTTGA | 0.667 |
| TTACTGTTAAGACAGGTCCGGA | -1.14 |
| TTTGCCACAACATAGATAGAGT | -0.809 |
| TTGACACCTGAAATTCTCCAGG | -0.925 |
| TTAGCATTATTATTCTTGCTTG | -0.677 |
| TTTCAAACCTGGTAGAAGCTGT | 0.475 |
| TTCTCAGACATTTTGTAGCTTA | 0.132 |
| TTAAATGACAGCAGAGATCTTT | 0.464 |
| TTTCACTCAGCAACACCTCAGG | -0.729 |
| TATGGGTAGAGAGAGTCCCTGT | -0.516 |

target: VNN2; test: as above; conditions: shRNA

| Sequence | sensor-assay potency score (higher = more potent) |
| --- | --- |
| TTAAATGACAGCAAAGCTCCTT | 0.199 |
| TTTCGGTAAGTAGCACTTCAGG | -1.26 |
| TAAATGACAGCAAAGCTCCTTT | 0.246 |
| TTAGCAGGTAAGTTATTGCTGA | -0.154 |
| TATTGTATTGAAAGTAGCCATT | -1.45 |
| TCTTCTTTTTGTAACATTCTGT | -0.103 |
| TATACTACTGAAATAGCCCTTC | 0.854 |
| TTCTTTTTGTAACATTCTGTAG | -1.08 |
| TTTCAAATCTTGTAGAAGCAGT | -0.249 |
| TTGCACTTCAGCATTGTGCAGA | -0.233 |
| TAATAATATGAATATTAGCAGG | -1.34 |
| TAAGTTATTGCTGAATTGCTGG | 0.0796 |

target: VWA2; test: as above; conditions: shRNA

| Sequence | sensor-assay potency score (higher = more potent) |
| --- | --- |
| TTTGTCATAGATGTGCAGCAGG | -0.376 |
| TAGACCATCACATGCTTTGGGC | -0.664 |
| TTTGAAAACCATCCTCTTGATT | -0.884 |
| AAAACCATCCTCTTGATTCTTG | -0.0709 |
| TTTGGTTGAACAGATCCTGAGG | -0.36 |
| TCTCACAAAGCTCTGCATCTGA | 0.327 |
| TAACAGAAACATGATGTCCACT | -1.06 |
| TTGCTTACATGGACTTCCTGGA | -0.0634 |
| TTGAAAATGAATCCAAGGGGAA | -0.607 |
| TTTCTTTGCTTACATGGACTTC | -1.06 |
| TTTGCTTACATGGACTTCCTGG | 0.502 |
| TAGCCGTCCAGTCCTTCTGGAA | -1.51 |
